“And” between values parts separate entries of the source, which are not always exact repeats. Identical values can stand only once. The source made the active and inactive calls. How the source made its calls: active means hit-call score of the fitted dose curve at least 0.9, where 1 is the maximum; inactive means score below 0.9.
Each compound was assayed against Peroxisome proliferator-activated receptor gamma (Homo sapiens) (UniProt P37231) (assay: ERF_US_NR_hPPARG: Eurofins (ERF) Nuclear Receptor (NR) Cell Based Protein-Protein Interaction LeadHunter Assay for human Peroxisome Proliferator-activated Receptor-gamma (PPARg) Agonism).
Peroxisome proliferator-activated receptor gamma (Homo sapiens), sequence (P37231 whole entry, looked up): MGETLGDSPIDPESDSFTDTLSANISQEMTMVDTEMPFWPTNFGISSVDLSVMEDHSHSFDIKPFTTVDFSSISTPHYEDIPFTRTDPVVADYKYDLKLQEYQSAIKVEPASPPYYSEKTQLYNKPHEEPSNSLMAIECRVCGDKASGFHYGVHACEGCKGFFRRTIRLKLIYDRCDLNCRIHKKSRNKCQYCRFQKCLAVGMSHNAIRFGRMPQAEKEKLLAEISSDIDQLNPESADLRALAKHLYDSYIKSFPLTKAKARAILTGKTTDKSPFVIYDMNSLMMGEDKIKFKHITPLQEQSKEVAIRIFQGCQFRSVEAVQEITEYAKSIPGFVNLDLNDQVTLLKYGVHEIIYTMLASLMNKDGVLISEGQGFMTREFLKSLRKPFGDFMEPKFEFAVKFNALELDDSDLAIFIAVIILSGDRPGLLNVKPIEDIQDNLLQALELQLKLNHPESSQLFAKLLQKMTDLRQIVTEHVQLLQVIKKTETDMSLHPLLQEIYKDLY
Protocol: ERF_US_NR_hPPARG is a cell-based, single-readout assay that uses extracted gene-proteins in a cell-line assay. Measurements were taken 5 hours after chemical dosing in a 384-well plate. See PPARgamma Human NHR Cell Based Agonist Protein-Protein Interaction Assay, DiscoverX.ERF_US_NR_hPPARG is an assay component calculated from the ERF_US_NR_hPPARG assay. It is designed to measure […] using a type of binding reporter as detected by scintillation counting with radiometry technology.Data from the assay component ERF_US_NR_hPPARG was analyzed at the assay endpoint, ERF_US_NR_hPPARG, in the positive analysis fitting direction relative to DMSO as the negative control and baseline of activity. Using a type of binding reporter, gain-of-signal activity can be used to understand changes in binding as they relate to gene PPARG. To generalize the intended target to other relatable targets, this assay endpoint is annotated to the nuclear receptor intended target family, where the subfamily is non-steroidal.
Cells were seeded in a total volume of 20 uL into white walled, 384-well microplates and incubated at 37C overnight prior to testing.Briefly, intermediate dilution of sample stocks was performed to generate 5X sample in assay buffer. 5 uL of 5X sample was added to cells and incubated at 37C for 300 minutes. Final assay vehicle concentration was 1%. The results are expressed as a percent efficacy of the control ligand.
In the case of `O=C(CC(=O)C(F)(F)C(F)(F)C(F)(F)F)c1cccs1`, the AC50 is reported as 21.7 µM (active) and 23.7 µM (active).
For `O=C(O)CCC(F)(F)C(F)(F)C(F)(F)F`, the outcome was “inactive”.
In the case of `NC(=O)c1nc(-c2cccc(-c3cc(F)ccc3OCC(F)(F)C(F)(F)F)c2)n[nH]1`, the outcome is reported as “inactive”.
